Shown is part of a subset that was picked to be rich in hits.
GIRK2 act = Activators of human GIRK2-containing channels; activation (% efficacy), % for hits at 37.5 µM; AID 1259324; 34,000 tested, under 10 active; HEK293 GIRK2/NPY4 cells, thallium flux fluorescence;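 active = primary screen hit, no activity in plain HEK293 cells, and in GIRK2-only cells above 5% efficacy rising with concentration; inactive = the rest, including fluorescent compounds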;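 note: efficacy is normalized control-subtracted fluorescence 15 s after thallium addition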
Target sequence (P48051 whole entry, looked up): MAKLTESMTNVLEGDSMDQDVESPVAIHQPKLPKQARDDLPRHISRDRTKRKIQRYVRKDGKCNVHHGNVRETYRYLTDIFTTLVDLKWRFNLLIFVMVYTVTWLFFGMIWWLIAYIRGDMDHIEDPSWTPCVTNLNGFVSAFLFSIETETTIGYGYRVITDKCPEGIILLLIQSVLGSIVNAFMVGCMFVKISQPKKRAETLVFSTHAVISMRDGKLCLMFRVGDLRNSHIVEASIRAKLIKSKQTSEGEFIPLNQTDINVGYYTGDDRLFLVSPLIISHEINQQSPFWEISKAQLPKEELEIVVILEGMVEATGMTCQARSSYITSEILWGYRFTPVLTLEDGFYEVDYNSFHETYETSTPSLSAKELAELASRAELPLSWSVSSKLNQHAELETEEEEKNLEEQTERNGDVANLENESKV
GluA2 TARP mod = GluA2-stargazin AMPA receptor complex modulation | calls only at 30 µM | AID 1259245 | HEK293 GluA2+stargazin, membrane potential dye (FDSS), glutamate EC50; hits were called plate by plate, in both directions | actives 3.5% (n = 40,000) | O88602+P19491;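 active = any of four per-well response measures lying three or more SD from its plate-wide compound average, in either direction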
Each line names hits and unclear results; the compound was inactive in the other large screens.

CN(C)CCCNC(=O)C(=O)Nc1ccc2c(c1)OCCO2	none
COc1ccc(-c2ccc(C#N)c(SCc3ccc(C#N)cc3)n2)cc1	none
CC(=O)c1sc(NC(=O)c2ccno2)nc1-c1ccccc1	none
O=C(NCc1cccc2ccccc12)Nc1ccc(Cl)c(N2CCCS2(=O)=O)c1	GluA2 TARP mod active
CCCC(=O)Nc1ccc(C(=O)NCCNC(=O)c2ccccc2OC)cc1	none
Cn1c(-c2ccccn2)nn(CCNC(=O)C2(c3ccc(Cl)cc3)CCCC2)c1=O	GluA2 TARP mod active
Cc1ccsc1C(O)CNC(=O)CSCc1ccccc1 (centres undefined)	none
Cc1nc(C)c(C(=O)N2CCN(c3ccc4nnc(-c5ccco5)n4n3)CC2)s1	none
COc1ccc(F)cc1S(=O)(=O)Nc1ccc(-c2ccc(=O)n(C)n2)cc1	none
O=C(/C=C/c1ccccc1Cl)N1CCN(Cc2ccsc2)CC1	none
COc1cccc2cc(C(=O)NCC3CCN(c4ncccn4)CC3)c(=O)oc12	GluA2 TARP mod active
O=C(/C=C/c1ccc2c(c1)OCO2)Nc1ccc2c(c1)CN(C(=O)C1CC1)CC2	none
COCC(C)(O)CNC(=O)c1cn(C)nc1OC (centres undefined)	GluA2 TARP mod active
COc1ccc(S(=O)(=O)N2CCSC2c2ccc(Br)cc2)cc1 (centres undefined)	none (no result: GIRK2 act)
Cn1c(=O)c2ccc(C(=O)NC3CCCCC3)cc2n2c(SCC(N)=O)nnc12	GluA2 TARP mod active
COc1ccc(OC)c2sc(N(CCN(C)C)C(=O)c3cc(C)nn3C)nc12	GluA2 TARP mod active
COc1cccc(C(CNC(=O)C(=O)NC2CCCC2)N2CCOCC2)c1 (centres undefined)	none
CS(=O)(=O)N1CCN(C(=O)C2CC(=O)c3ccccc32)CC1 (centres undefined)	none
O=C(NCC1CCN(c2ncccn2)CC1)c1c(F)cccc1F	none
CC(C)(C)n1ncc2c(=O)n(NC(=O)c3cc([N+](=O)[O-])ccc3Cl)cnc21	none
COCC(C)(O)CNC(=O)c1ccc(Cl)cc1 (centres undefined)	GluA2 TARP mod active
CC1CC(C)CN(CC(O)COCCOc2ccc(C(C)C)cc2)C1 (centres undefined)	none (no result: GluA2 TARP mod)
Cc1ccnc(C(=O)Nc2ccc(Nc3cc(N4CCOCC4)nc(C)n3)cc2)n1	none (no result: GluA2 TARP mod)
O=C(CCc1csc(NC(=O)c2ccc(F)cc2)n1)NCC1CCCCC1	none
Cc1noc(CNC(=O)c2c(F)cccc2Cl)n1	none (no result: GluA2 TARP mod)
CC(=O)c1c(C)nn(CC(=O)Nc2ccc(F)cc2)c1C	none
O=S(=O)(CCCOc1ccc(F)cc1)N1CCN(c2ccccc2)CC1	none
COc1nn(C)cc1C(=O)NCC(=O)Nc1ccc(F)c(C(F)(F)F)c1	GluA2 TARP mod active
CCCCN(C)C(=O)Cn1c(C2CC(=O)N(Cc3ccc(F)cc3)C2)nc2ccccc21 (centres undefined)	GluA2 TARP mod active
Cc1cnc2c(c1SCC(=O)NC1CCCC1)c(=O)n(C)c(=O)n2C	none
CNC(=O)c1cc2c(=O)n3cccc(C)c3nc2n1Cc1ccccc1	none
CCCc1c(C(=O)NC2CCCCC2)nnn1-c1ccccc1	GluA2 TARP mod active
Cc1nc2c(ccc3nc(NC(=O)CCCS(=O)(=O)c4ccccc4)sc32)s1	GluA2 TARP mod active
CCOc1ccc2nc(N(CCN3CCOCC3)C(=O)c3ccc(S(C)(=O)=O)cc3)sc2c1	GluA2 TARP mod active (no result: GIRK2 act)
COc1cc(C(=O)Nc2nnc(-c3cc(C)n(C)n3)o2)cc(OC)c1OC	GluA2 TARP mod active
Cc1cc(NC(=O)CSc2nc(=O)n(N3CCN(C)CC3)c3c2CCC3)no1	GluA2 TARP mod active
Cc1oc2cc(OCC(=O)OCc3ccccc3)ccc2c(=O)c1-c1ccccc1	GluA2 TARP mod active (no result: GIRK2 act)
Cc1cnc2c(c1SCC(=O)N1CCCCC1)c(=O)n(C)c(=O)n2C	none
O=C(NCC(c1cccc2ccccc12)N1CCOCC1)c1cccc(Br)c1 (centres undefined)	none
COc1ccc(CNC(=O)C(=O)NCCC2CCCCN2S(=O)(=O)c2ccccc2)cc1 (centres undefined)	none (no result: GIRK2 act)
COc1ccc(-c2nnc3ccc(OCCNC(=O)Nc4ccccc4C)nn23)cc1OC	GluA2 TARP mod active
COc1ccc(C(=O)NCCC2=CCCCC2)cc1	none
Cc1ccc([N+](=O)[O-])cc1S(=O)(=O)NC1CC(C)(C)NC(C)(C)C1	GluA2 TARP mod active (no result: GIRK2 act)
CN(C)S(=O)(=O)N1CCC(COCc2ccc(Cl)cc2)CC1	GluA2 TARP mod active
O=C(NCc1cccs1)Nc1ccc(Cl)c(N2CCCS2(=O)=O)c1	none
Cn1c(CSc2nc(N)cc(N)n2)nnc1SCC(=O)NC1CCCCC1	none (no result: GIRK2 act)
O=C(Nc1c2c(nn1-c1ccc(F)cc1)CSC2)C(=O)N1CCCC1	GluA2 TARP mod active (no result: GIRK2 act)
O=C(OCN1C(=O)c2ccccc2C1=O)C1CCCCC1	none (no result: GIRK2 act)
COc1ccc(CNC(=O)CSc2nc(-c3ccccc3)[nH]c2S(=O)(=O)c2ccccc2)cc1	none
